{"source": "PubChem BioAssay AID1159580", "about": "(chemical genetic matrix, 2015)", "assay": "chemical genetic growth profiling, strain panel (AID 1159580);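 also: tested at 20 µM; growth read once vehicle control cultures reached saturation at 30 °C; 1 = growth at the plate median or of vehicle wells; lower values mean less growth of the strain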", "details": "S. cerevisiae deletion strains, growth OD", "note": "In all, about 5,500 compounds went through this assay and about 2,000 (36%) were called active. Not shown: some 18% with an inconclusive outcome. The list shows a part of the results. Values without a mark were called inactive. Rule as the data show it: active = normalized growth mostly below about 0.91 (no sharp cut-off); inconclusive = no clear call, values can overlap the other calls; inactive = mostly above about 0.92."}
{"molecule": "CC(C)(C)C(=O)/C(C#N)=C/c1c(Cl)cccc1Cl", "values": [{"measurement": "normalized growth", "setting": "locus YAR019C, strain CDC15, active compounds read low", "value": "0.366 (active)"}, {"measurement": "normalized growth", "setting": "locus YBL105C, strain PKC1, active compounds read low", "value": "0.373 (active)"}, {"measurement": "normalized growth", "setting": "locus YBR135W, strain CKS1, active compounds read low", "value": "0.894 (active)"}, {"measurement": "normalized growth", "setting": "locus YBR136W, strain MEC1, active compounds read low", "value": "0.722 (active)"}, {"measurement": "normalized growth", "setting": "locus YDL017W, strain CDC7, active compounds read low", "value": "0.695 (active)"}, {"measurement": "normalized growth", "setting": "locus YDL028C, strain MPS1, active compounds read low", "value": 0.919}, {"measurement": "normalized growth", "setting": "locus YDL108W, strain KIN28, active compounds read low", "value": 0.957}, {"measurement": "normalized growth", "setting": "locus YDL214C, strain PRR2, active compounds read low", "value": "0.124 (active)"}, {"measurement": "normalized growth", "setting": "locus YDR052C, strain DBF4, active compounds read low", "value": 0.915}, {"measurement": "normalized growth", "setting": "locus YDR054C, strain cdc34, active compounds read low", "value": "0.291 (active)"}, {"measurement": "normalized growth", "setting": "locus YDR226W, strain ADK1, active compounds read low", "value": 0.913}, {"measurement": "normalized growth", "setting": "locus YDR477W, strain SNF1, active compounds read low", "value": "0.11 (active)"}, {"measurement": "normalized growth", "setting": "locus YER123W, strain YCK3, active compounds read low", "value": "0.105 (active)"}, {"measurement": "normalized growth", "setting": "locus YER133W, strain GLC7, active compounds read low", "value": "0.108 (active)"}, {"measurement": "normalized growth", "setting": "locus YFL029C, strain CAK1, active compounds read low", "value": "0.315 (active)"}, {"measurement": "normalized growth", "setting": "locus YFR019W, strain FAB1, active compounds read low", "value": "0.108 (active)"}, {"measurement": "normalized growth", "setting": "locus YFR028C, strain CDC14, active compounds read low", "value": "0.575 (active)"}, {"measurement": "normalized growth", "setting": "locus YGR040W, strain KSS1, active compounds read low", "value": "0.112 (active)"}, {"measurement": "normalized growth", "setting": "locus YGR052W, strain FMP48, active compounds read low", "value": "0.136 (active)"}, {"measurement": "normalized growth", "setting": "locus YGR092W, strain DBF2, active compounds read low", "value": "0.11 (active)"}, {"measurement": "normalized growth", "setting": "locus YHR030C, strain SLT2, active compounds read low", "value": "0.111 (active)"}, {"measurement": "normalized growth", "setting": "locus YHR079C, strain IRE1, active compounds read low", "value": "0.112 (active)"}, {"measurement": "normalized growth", "setting": "locus YHR082C, strain KSP1, active compounds read low", "value": "0.137 (active)"}, {"measurement": "normalized growth", "setting": "locus YHR205W, strain SCH9, active compounds read low", "value": "0.000694 (active)"}, {"measurement": "normalized growth", "setting": "locus YIL147C, strain SLN1, active compounds read low", "value": "0.691 (active)"}, {"measurement": "normalized growth", "setting": "locus YJL095W, strain BCK1, active compounds read low", "value": "0.104 (active)"}, {"measurement": "normalized growth", "setting": "locus YJL157C, strain FAR1, active compounds read low", "value": "0.105 (active)"}, {"measurement": "normalized growth", "setting": "locus YJR016C, strain ILV3, active compounds read low", "value": "0.64 (active)"}, {"measurement": "normalized growth", "setting": "locus YJR066W, strain TOR1 (second series), active compounds read low", "value": "0.124 (active)"}, {"measurement": "normalized growth", "setting": "locus YJR066W, strain TOR1, active compounds read low", "value": "0.131 (active)"}, {"measurement": "normalized growth", "setting": "locus YKL048C, strain ELM1, active compounds read low", "value": "0.151 (active)"}, {"measurement": "normalized growth", "setting": "locus YKL067W, strain YNK1, active compounds read low", "value": "0.129 (active)"}, {"measurement": "normalized growth", "setting": "locus YKL101W, strain HSL1, active compounds read low", "value": "0.131 (active)"}, {"measurement": "normalized growth", "setting": "locus YKL193C, strain SDS22, active compounds read low", "value": "0.506 (active)"}, {"measurement": "normalized growth", "setting": "locus YKL203C, strain TOR2, active compounds read low", "value": "0.115 (active)"}, {"measurement": "normalized growth", "setting": "locus YLR113W, strain HOG1, active compounds read low", "value": "0.165 (active)"}, {"measurement": "normalized growth", "setting": "locus YLR133W, strain CKI1, active compounds read low", "value": "0.125 (active)"}, {"measurement": "normalized growth", "setting": "locus YLR403W, strain SFP1, active compounds read low", "value": "0.0102 (active)"}, {"measurement": "normalized growth", "setting": "locus YML070W, strain DAK1, active compounds read low", "value": "0.122 (active)"}, {"measurement": "normalized growth", "setting": "locus YMR001C, strain CDC5, active compounds read low", "value": "0.401 (active)"}, {"measurement": "normalized growth", "setting": "locus YMR205C, strain PFK2 (second series), active compounds read low", "value": "0.142 (active)"}, {"measurement": "normalized growth", "setting": "locus YMR277W, strain FCP1, active compounds read low", "value": "0.397 (active)"}, {"measurement": "normalized growth", "setting": "locus YNL006W, strain LST8, active compounds read low", "value": "0.341 (active)"}, {"measurement": "normalized growth", "setting": "locus YNL020C, strain ARK1, active compounds read low", "value": "0.118 (active)"}, {"measurement": "normalized growth", "setting": "locus YNL161W, strain CBK1, active compounds read low", "value": "0.402 (active)"}, {"measurement": "normalized growth", "setting": "locus YNL183C, strain NPR1, active compounds read low", "value": "0.132 (active)"}, {"measurement": "normalized growth", "setting": "locus YNL207W, strain RIO2, active compounds read low", "value": "0.359 (active)"}, {"measurement": "normalized growth", "setting": "locus YNL222W, strain SSU72, active compounds read low", "value": "0.619 (active)"}, {"measurement": "normalized growth", "setting": "locus YNL307C, strain MCK1 (second series), active compounds read low", "value": "0.105 (active)"}, {"measurement": "normalized growth", "setting": "locus YOL078W, strain AVO1, active compounds read low", "value": "0.492 (active)"}, {"measurement": "normalized growth", "setting": "locus YOL136C, strain PFK27, active compounds read low", "value": "0.116 (active)"}, {"measurement": "normalized growth", "setting": "locus YOR061W, strain CKA2, active compounds read low", "value": "0.157 (active)"}, {"measurement": "normalized growth", "setting": "locus YOR119C, strain RIO1, active compounds read low", "value": "0.115 (active)"}, {"measurement": "normalized growth", "setting": "locus YOR231W, strain MKK1, active compounds read low", "value": "0.131 (active)"}, {"measurement": "normalized growth", "setting": "locus YOR329C, strain SCD5, active compounds read low", "value": "0.513 (active)"}, {"measurement": "normalized growth", "setting": "locus YPL031C, strain PHO85, active compounds read low", "value": "0.102 (active)"}, {"measurement": "normalized growth", "setting": "locus YPL153C, strain RAD53, active compounds read low", "value": "0.115 (active)"}, {"measurement": "normalized growth", "setting": "locus YPL204W, strain HRR25, active compounds read low", "value": "0.11 (active)"}, {"measurement": "normalized growth", "setting": "locus YPL209C, strain IPL1, active compounds read low", "value": "0.495 (active)"}, {"measurement": "normalized growth", "setting": "locus YPL256C, strain CLN2, active compounds read low", "value": "0.152 (active)"}, {"measurement": "normalized growth", "setting": "locus YPR025C, strain CCL1, active compounds read low", "value": "0.652 (active)"}, {"measurement": "normalized growth", "setting": "locus YPR111W, strain DBF20, active compounds read low", "value": 0.949}, {"measurement": "normalized growth", "setting": "strain NNK1, active compounds read low", "value": "0.265 (active)"}, {"measurement": "normalized growth", "setting": "strain TSCII, active compounds read low", "value": "0.322 (active)"}]}
